# Measurements as given in PubChem BioAssay AID2401 (Southern Research Specialized Biocontainment Screening …, 2010).
# In all, about 2,200 compounds went through this assay and about 530 (24%) were called active.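 The calls were made as follows: active = inhibition above a set limit at one or more concentrations of the dose series; inactive = inhibition under that limit at every dose.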 Not all results are given here. Results with a measured potency or affinity are listed apart.
# Experiment: nmpC-GFP reporter counter-screen in S. Typhimurium, dose response, counter-screen for PhoP regulon inhibitor project, Salmonella Typhimurium, GFP fluorescence (AID 2401);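 also: S. typhimurium with Mg-insensitive nmpC-GFP reporter grown at 10 µM Mg2+; drop in reporter fluorescence reflects general culture growth inhibition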
# Details: 4 h; series mostly up to 150 µM
row,Compound,outcome
1,Nc1ccccc1NC1=CC(=O)CC(c2ccco2)C1 (stereo not given),inactive
2,CCOC(=O)C1=NNC2(c3ccc(Cl)cc3)C(=O)N(c3cc(C)cc(C)c3)C(=O)C12 (stereo not given),inactive
3,NC1=NC(=Nc2ccc(Cl)cc2)c2ccccc21,inactive
4,C=CCNCC#CCOc1ccc(OC)cc1,inactive
5,O=C1NC2=C(CCc3ccccc32)C(c2ccc(Br)cc2)N1 (stereo not given),inactive
6,Cc1nc(C(=O)Nc2ccc(Cl)cc2)nn1-c1ccc([N+](=O)[O-])cc1,inactive
7,O=c1[nH]c2cc3c(cc2cc1CN(CCc1ccccc1)Cc1nnnn1CC1CCCO1)OCO3 (stereo not given),inactive
8,Cc1cc(-c2csc(NC(=O)c3ccc(S(=O)(=O)N(C)C)cc3)n2)c(C)n1-c1ccccc1,inactive
9,Cc1cc(C(=O)NCc2ccco2)no1,inactive
10,COc1ccc(-c2cc(-c3ccc(OC)c(OC)c3)n[nH]2)c(O)c1,inactive
11,COCCNC(=O)c1ccccc1NS(=O)(=O)c1ccc(Br)s1,inactive
12,Cc1cccn2cc(CSc3nnc(Nc4ccc(C(C)C)cc4)s3)nc12,inactive
13,CCC(CC)C(=O)N1c2ccc(F)cc2CCC1C (stereo not given),inactive
14,CC1(C)CC(=O)C2=C(C1)N(Cc1ccccc1)C(=O)C2(O)C(F)(F)F (stereo not given),inactive
15,COc1ccc(CNc2nc3c(c(=O)[nH]c(=O)n3C)n2CCCc2ccccc2)cc1,inactive
16,COC(=O)c1cc(C#N)c(Oc2cccc(C)c2C)nc1C,inactive
17,COC(=O)CN1C(c2ccc(OC)cc2)=Nc2ccc(Cl)cc2C1c1ccccc1 (stereo not given),inactive
18,CCCCn1c(O)c(C(CC)=Nc2ccc3c(c2)CCC3)c(=O)[nH]c1=O,inactive
19,Cc1ccc(C(=O)C(OC(=O)COc2ccccc2C)c2ccccc2)cc1 (stereo not given),inactive
20,Cc1ccc(C(=O)N2CC3(C(C)C)CN(C(=O)c4ccc(C)cc4)CC(C(C)C)(C2)C3=O)cc1,inactive
21,Cc1cc(C)c(NC(=O)COc2ccccc2C(=O)Nc2ccc3c(c2)oc2ccccc23)c(C)c1,inactive
22,CC1(C)CC(=O)C=C(Nc2ccccc2NC(=O)c2cnccn2)C1,inactive
23,COc1cc(C2NC(=O)NC(c3ccccc3)=C2C(C)=O)ccc1OCC(=O)O (stereo not given),inactive
24,Cc1ccc(C(=O)c2ccccc2C(=O)O)c(O)c1,inactive

row,Compound,outcome
1,Cc1c(/C=C/C(=O)c2ccccc2)cnn1C,inactive
2,COc1cccc(OC)c1C(=O)NC(=S)Nc1cc(-c2nc3ccccc3[nH]2)ccc1Cl,inactive
3,Cc1cc(C=O)c(C)n1-c1ccc(Oc2ccc([N+](=O)[O-])cn2)cc1,inactive
4,CCCn1c(SCC(=O)NCCc2ccccc2)nnc1-c1cccnc1,inactive
5,O=[N+]([O-])c1ccc(N2CCN(CCOc3nonc3-c3ccccc3)CC2)c(Cl)c1,inactive
6,Cc1ccc(S(=O)(=O)c2c(N)n(NC(=O)c3ccco3)c3nc4ccccc4nc23)cc1,inactive
7,Cc1c(Cl)cccc1NC(=O)CSc1ncnc2c1cnn2CCc1ccccc1,inactive
8,Cc1cccc(NC(=S)NC(NC(=O)c2ccco2)C(Cl)(Cl)Cl)c1 (stereo not given),inactive
9,CN(C)CCOC(=O)Cc1ccc(Cl)cc1,inactive
10,O=C(CN1C(=O)c2ccccc2C1=O)N1CCN(c2ccccn2)CC1,inactive
11,COC(=O)c1ccccc1Oc1cnc2ccccc2n1,inactive
12,Brc1ccc(NC2=Nc3ccccc3CC2)cc1,inactive
13,COc1ccc(N(CC(=O)Nc2ccccc2SC)S(C)(=O)=O)cc1OC,inactive
14,Cc1ccccc1CS(=O)(=O)c1snnc1C,inactive
15,CC(=O)Nc1ccc(NS(=O)(=O)c2ccc3c(c2)n(C)c(=O)n3C)cc1,inactive
16,CCOc1ccc(-c2nnc(SCc3nnc(-c4ccccc4)o3)n2-c2ccccc2F)cc1,inactive
17,COc1ccc(/C=C/C(=O)NCCc2nc3ccccc3[nH]2)cc1,inactive
18,CCOc1cc(/C=C2/NC(=O)N(CC(=O)Nc3cccc(C)c3)C2=O)ccc1OC,inactive
19,O=C(c1cccnc1Nc1ccc2c(c1)CCC2)N1CCOCC1,inactive
20,Cc1cc(C)cc(NC(=O)CSc2nc3c(c(=O)[nH]2)CN(Cc2ccc(F)cc2)CC3)c1,inactive
21,O=C(c1cc2ncc(Br)cn2n1)N1CCOCC1,inactive
22,O=[N+]([O-])c1ccccc1CNc1ccc(F)c(Cl)c1,inactive
23,Nc1nnc(SCCOc2ccc(Br)cc2)s1,inactive
24,O=S(=O)(NCc1ccccc1)c1cccc(S(=O)(=O)N2CCOCC2)c1,inactive

row,Compound,outcome
1,COc1ccc(Cl)cc1Nc1nc(-c2sc(NC(=O)c3ccco3)nc2C)cs1,inactive
2,O=C(/C=C/c1ccccc1)N1CCN(c2c(Cl)cccc2[N+](=O)[O-])CC1,inactive
3,CCCCOC(=O)CCNc1n[nH]c(=O)[nH]c1=O,inactive
4,CN1CCN(S(=O)(=O)c2ccc(N)cc2)CC1,inactive
5,O=C(NCc1ccccn1)Nc1cccc(Cl)c1,inactive
6,Cn1c(N)c(C(=O)COC(=O)C2CCCCC2)c(=O)n(C)c1=O,inactive
7,CC(C)CNC(=O)c1ccc(COc2ccc(Cl)cc2Cl)o1,inactive
8,C#CCOc1ccc(Cl)cc1/C=N/O,inactive
9,CCCCN(C(=O)NC(=O)Nc1nc2ccc(OC)cc2s1)S(C)(=O)=O,inactive
10,Cc1ccc2nc(SCC(=O)c3c(C)[nH]c4ccccc34)[nH]c2c1,inactive
11,CN(CCO)Cc1csc2ccc(Br)cc12,inactive
12,CCNC(=O)NC1(C(=O)Nc2ccc3c(c2)OCCO3)CCCCC1,inactive
13,CC1=CC(C)(C)n2c(O)c(C3=NC(=S)NC3=O)c3cc(OC(=O)c4cccc5ccccc45)cc1c32,inactive
14,CCOC(=O)C1CCCN(S(=O)(=O)c2ccc(Br)c(OC)c2)C1 (stereo not given),inactive
15,O=C(CCc1ccccc1)Nc1nc2ccc(S(=O)(=O)N3CCOCC3)cc2s1,inactive
16,O=C(c1ccc2nc(N3CCOCC3)sc2c1)N1CCC(Cc2ccccc2)CC1,inactive
17,CN1CCN(S(=O)(=O)c2ccc(-c3ccccc3)cc2)CC1,inactive
18,CCC1C2CN(C(C)=O)CC=C2C(C#N)=C(N)C1(C#N)C#N (stereo not given),inactive
19,CN(C)CCNc1nc(-c2ccccc2)nnc1C(F)(F)F,inactive
20,Cc1cc(NCCN2CCOCC2)n2ncc(-c3ccccc3)c2n1,inactive
21,Nc1c(-c2ccccc2Cl)cnn1-c1cccc([N+](=O)[O-])c1,inactive
22,N#Cc1ccc(C(c2nnnn2CCc2ccccc2)N2CCCCCC2)cc1 (stereo not given),inactive
